# Screens (PubChem)
# Hits are enriched below; roughly 2.2% of the tested compounds scored in any of these assays.
# CCT modulator: cytosolic chaperonin activity modulation; purified chaperonin ATPase assay, HTRF ADP detection, 30 min; activity change, % (no concentration beside the values), hits read low; 360,000 tested, 0.3% active; in the data active = activity change below about -30%; also: % is scaled to controls: 0 for no effect and ±100 for the full control effect
#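 ATPase activity: ADP formed was measured by HTRF Transcreener (665/615 nm ratio) after 30 min at 37 deg C with 10 uM ATP. Compounds screened at one 76 uM concentration against 40 or 20 nM TRiC in Tris pH 7.4/KCl/MgCl2/DTT buffer.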
# HEK293 tox: cytotoxicity counter-screen for GLP-1 receptor inverse agonists | 410,000 tested, 0.13% active | AID 624418 | HEK293 cAMP-luciferase reporter cells, luminescence, 24 h | Potency, µM (top dose mostly 38.3 µM), inactives show at the top dose activity change, negative = inhibition, usual class: inhibitors;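 also: loss of luciferase light is scored as toxicity; potency is read from the fitted curve at half-maximal effect; % is scaled to controls: 0 for no effect and ±100 for the full control effect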
#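 1536-well qHTS counterscreen of the MLSMR; 200 cells/uL, 12 h pre-incubation, 23 nL cpd, 24 h at 37 deg C 5% CO2, luciferase detection reagent, 12 min RT, luminescence. Inhibition = undesired.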
# uPA surface inh: blocks generation of uPA at the cell surface; cell surface uPA generation assay, qHTS; Potency, µM (series often up to 38.3 µM), without a hit: at the highest dose activity change, negative = inhibition, hits mostly inhibitors; 330,000 tested, 0.31% active; AID 540303; active = well fitted inhibition curve with a large enough effect; inconclusive = small, poorly fitted or top-dose-only effect; inactive = no such curve, though single readings can be large or run the other way; tested in mouse RAW 264.7 cells; also: potency is read from the fitted curve at half-maximal effect; % is scaled to controls: 0 for no effect and ±100 for the full control effect; nearly all actives have a fitted effect of over 55% in size
# MmCpn inh: M. maripaludis TRiC chaperonin inhibition; purified Mm-Cpn ATPase, ADP Transcreener TR-FRET; 330,000 tested, 0.031% active; Potency, µM (titrated, usually from 76.9 µM), without a hit: at the top dose activity, negative = inhibition, usual class: inhibitors; also: potency is read from the fitted curve at half-maximal effect; % is scaled to controls: 0 for no effect and ±100 for the full control effect; nearly all actives have a fitted effect of over 80% in size
#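 ATPase turnover read by TR-FRET ADP competition (Eu cryptate antibody/ADP-d2, 665/590 nm): 10uM ATP final, 25nM Mm-CPN final, 30 min 37degC after 10-min compound preincubation, pH 7.4 Tris/KCl/MgCl2/DTT buffer.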
# GLP1R ag: GLP-1 receptor (human) agonism. HEK293 GLP-1R CRE-luciferase, luminescence, 4-6 h; cells express a hypersensitive GLP-1R form. Potency, µM (top dose mostly 45.6 µM), without a hit: at the highest dose activation, actives largely listed as activators. 380,000 tested, 0.007% active. AID 624172; also: potency is read from the fitted curve at half-maximal effect; % of control where 0% means no effect
# Target sequence (P43220 whole entry, looked up): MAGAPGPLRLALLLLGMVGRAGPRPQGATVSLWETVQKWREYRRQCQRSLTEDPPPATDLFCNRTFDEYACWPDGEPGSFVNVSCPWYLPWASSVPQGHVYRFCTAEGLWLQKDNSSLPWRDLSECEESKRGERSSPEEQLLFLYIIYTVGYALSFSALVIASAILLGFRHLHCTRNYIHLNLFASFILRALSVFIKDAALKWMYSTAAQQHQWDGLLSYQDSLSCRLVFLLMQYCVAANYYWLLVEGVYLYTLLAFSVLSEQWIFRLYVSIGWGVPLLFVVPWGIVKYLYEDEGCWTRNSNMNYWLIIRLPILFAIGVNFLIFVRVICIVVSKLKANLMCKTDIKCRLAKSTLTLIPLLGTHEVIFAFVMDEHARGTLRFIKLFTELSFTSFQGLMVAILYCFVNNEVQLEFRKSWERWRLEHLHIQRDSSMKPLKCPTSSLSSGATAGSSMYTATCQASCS
# GLP-1R inv ag: acts as inverse agonist at human GLP-1 receptor; P43220; HEK293 GLP-1R CRE-luciferase, luminescence, 24 h; GLP-1R form is constitutively active; Potency, µM (series often up to 38.3 µM), for the others: at the top dose activity change, negative = inhibition, usual class: inhibitors; 410,000 tested, 1.6% active; AID 624417; also: potency is read from the fitted curve at half-maximal effect; % is scaled to controls: 0 for no effect and ±100 for the full control effect; nearly all actives have a fitted effect of over 55% in size
#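 Assay principle: reduced luminescence from a cAMP-responsive reporter in HEK293 cells co-expressing a constitutively active GLP-1R. Conditions: 24 hr compound incubation, 37 deg C, 5% CO2.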
# * hit, by the source's call; ? = inconclusive; . = not tested or not shown; [ ] = remark or other dose. Unless noted, calls follow the shape of the dose curve; as a rule, active = well fitted curve in the direction sought with a large enough effect; inconclusive = small, poorly fitted or top-dose-only effect, or another doubt; inactive = no such curve, though single readings can be large; an effect the other way counts as inactive or inconclusive.
SMILES,CCT modulator,HEK293 tox,uPA surface inh,MmCpn inh,GLP1R ag,GLP-1R inv ag
O=[N+]([O-])c1cccnc1N1CCC(c2cc(-c3cccc(C(F)(F)F)c3)n[nH]2)CC1,-2.8,?,0.7%,0.9%,-5.2%,8.91µM*
O=C(NCC1=C(c2cccc3ccccc23)C[C@@H]2CC[C@H]1N2Cc1ccco1)c1ccncc1,-1.3,-3.8%,.,.,14.2%,?
Cc1ccc(C(=O)Nc2nc3ccccc3[nH]2)cc1,1.6,-13.4%,-5.2%,-1.4%,-5.9%,1.26µM*
Cc1nc2ccc(NC(=O)c3cccc(S(=O)(=O)N(C)c4ccccc4)c3)cc2s1,-2.0,?,-8.2%,-8.0%,-32.1%,5.62µM*
OC[C@@H](O)[C@H]1O[C@@H]2OC(C(Cl)(Cl)Cl)O[C@H]2[C@H]1O (stereo partly specified),.,.,.,.,6.6%,.
CNC(=O)/C(C#N)=C/c1c(N2CCCCCC2)nc2ccccn2c1=O,-5.6,120.9%,-4.4%,-4.1%,7.4%,65.6%
CC(Oc1ccccc1)C(=O)Nc1ccc(C(=O)OCc2cc(=O)n3nc(C4CC4)sc3n2)cc1 (stereo unspecified),.,-5.3%,.,.,.,?
CCOc1ccc(NC(=O)CN(c2ccc([N+](=O)[O-])cc2)S(=O)(=O)c2ccccc2)cc1,-1.7,?,-5.2%,0.2%,?,3.98µM*
Cc1cccc(C(=O)N2CCC(=O)N(C(COCc3cccc(Cl)c3)Cc3ccccc3)CC2)c1 (stereo unspecified),0.4,-8.1%,-18.9%,2.8%,3.8%,8.91µM*
CC(C)(C#CC(=O)O)OOC(c1ccccc1)(c1ccccc1)c1ccccc1,-0.3,-19.6%,-9.4%,-0.1%,-5.8%,11.2µM*
CCN(CC)C(=O)[C@@H]1C=C2c3cccc4[nH]cc(c34)C[C@H]2N(C)C1,.,.,.,.,-9.3%,.
O=C1NC(=O)C(=Cc2ccccc2OCCOc2ccc([N+](=O)[O-])cc2)C(=O)N1,-32.5*,?,-8.6%,-2.4%,6.4%,10µM*
CC(=O)c1ccc(NC(=O)CSc2nc(=O)cc(N)n2-c2ccccc2)cc1,-1.7,0.6%,3.7%,-2.7%,10.0%,29.8%
Nc1cc(Cl)c2nonc2c1[N+](=O)[O-],1.3,8.91µM*,-0.2%,0.5%,-31.2%,?
COc1cccc(CN2CCN(C(=O)COc3ccc4ccccc4c3)CC2)c1,-2.4,-17.0%,-0.5%,-0.1%,-2.1%,11.2µM*
CCCCn1c(N)c(C(=O)OCC2CCCO2)c2nc3ccccc3nc21 (stereo unspecified),0.8,203.8%,15.3%,-9.0%,4.1%,-10.0%
CC1=C(C(=O)OCc2ccc3c(c2)OCO3)C(c2ccccc2)NC(=O)N1 (stereo unspecified),-1.6,?,?,0.9%,-0.6%,3.16µM*
COc1nn(CSP(=S)(OC)OC)c(=O)s1,.,.,.,.,-4.9%[96 µM],.
C=C1N2CCC(CC2)C1(O)c1ccc(C)c(C)c1 (stereo unspecified),-5.9,16.3%,-1.7%,-0.1%,-10.8%,-21.5%
Oc1ccc(N=Nc2nc(-c3ccccc3)c(-c3ccccc3)[nH]2)cc1,-0.9,10µM*,-2.9%,1.1%,-1.4%,5.62µM*
Cc1ccc(-c2nnc(N3CCC(C)CC3)c3ccccc23)cc1C,-43.1*,?,-7.0%,-1.9%,0.2%,2.51µM*
CCCc1cc(N2CCN(c3ccc(OC)cc3)CC2)n2cnnc2n1,.,-14.5%,.,.,.,?
COc1ccc(C(=O)c2nc3ccccc3n2C(C)C)cc1,-0.8,3.5%,29.0%,1.8%,17.6%,?
COc1ccc(C)cc1NC(=O)CCS(=O)(=O)c1ccc2c(c1)oc(=O)n2C,-3.4,?,11.8%,2.5%,-3.9%,17.4%
Cc1cccc(-c2noc(CN(C(=O)C(c3ccccc3)c3ccccc3)C(C)C)n2)c1,2.0,-0.3%,?,0.7%,5.1%,?
SMILES,CCT modulator,HEK293 tox,uPA surface inh,MmCpn inh,GLP1R ag,GLP-1R inv ag
CC(C)(C)OC(=O)[C@H](Cc1ccccc1)NC(=O)c1nc[nH]c1C(=O)NC1CCN(C(=O)OC(C)(C)C)CC1,-1.5,?,-4.0%,.,-3.8%,10µM*
CN(CCc1ccccc1)C(=O)c1ccc(NC(=O)Cc2ccc([N+](=O)[O-])cc2)cc1,2.0,-8.9%,?,0.2%,-4.2%,?
COc1ccc(NC(=O)Nc2ccc3c(c2)C(=O)N([C@H](C)CO)C[C@H](C)[C@@H](CN(C)Cc2ccc(Cl)c(Cl)c2)OCCCC[C@@H](C)O3)cc1,1.8,3.3%,.,.,-2.0%,3.16µM*
C/C(=N\NP(=S)(c1ccccc1)c1ccccc1)c1ccc(O)cc1O,-0.1,12.7%,-2.4%,0.6%,16.1%,11.2µM*
CCCCOc1ccc(CCN)cc1Cl,-2.3,-6.3%,-1.6%,-2.4%,-0.5%,0.5%
CCN(CC)Cc1c[nH]c2ccccc12,-0.2,-19.9%,-0.3%,2.1%,0.7%,0.5%
O=S(=O)(O)c1cc(O)c(N=Nc2ccc(O)cc2O)c2ccccc12,-0.3,?,-7.4%,.,-2.1%,23.7%
COc1ccc(CN(CCc2c[nH]c3ccccc23)Cc2ccc(OC)cc2)cc1,1.3,?,-7.8%,.,-5.2%,10µM*
O=C(Cn1ncc(Cl)c(Cl)c1=O)NCC1CCCCC1,-1.4,10µM*,?,?,-22.9%,?
Cc1cccc(-c2cc3nc(-c4ccccc4)cc(N4CCC5(CC4)OCCO5)n3n2)c1,-3.1,113.3%,9.7%,-5.4%,0.5%,10µM*
CCCCCCN1C[C@@H](n2cc(C3CC3)nn2)[C@H](O)C[C@@H]1c1ccc(C)cc1,0.1,?,.,.,0.6%,3.98µM*
Cc1[nH]c2ccc(OC(F)(F)F)cc2c1CCNCc1ccc(Cl)cc1,1.4,?,1.6%,1.9%,5.4%,3.98µM*
Cc1cccc(-n2c(-c3cccs3)nc3ccccc3c2=O)c1,-1.7,3.8%[1.53 µM],-2.8%,-11.1%,22.6%,?
CC12CCC(=O)CC1CCC1C2CCC2(C)C1CCC2(C)O (stereo unspecified),.,.,.,.,-7.4%,.
C=CCC[C@H](Cc1ccc(F)cc1)C(=O)OC[C@@H](Cc1c[nH]c2ccccc12)NC(=O)[C@H](CC=C)CC(=O)N(CCO)Cc1ccccc1,-0.4,?,?,-0.9%,-4.8%,2.82µM*
